# In PubChem BioAssay (EPA / NIEHS):
# Results filed as inconclusive are left out. The source made the active and inactive calls. The calls were made as follows: active = hit-call score of the fitted dose curve at least 0.9, where 1 is the maximum; inactive = score below 0.9.
# Read-out: ABC Transporter (ABCB11), ABCB11 (gene 8647)
# Assay: CLD_ABCB11_24hr: CellzDirect (CLD) Gene Expression Assay for ABC Transporter (ABCB11) at 24 hours (AID 2283674)
# Procedure: CLD_24hr is a cell-based, multiplexed-readout assay that uses hepatocyte, a human liver primary cell, with measurements taken at 24 hours after chemical dosing in a 96-well plate.CLD_ABCB11_24hr is one of 16 assay component(s) measured or calculated from the CLD_24hr assay. It is designed to make measurements of mRNA induction, a form of inducible reporter, as detected with chemiluminescence signals by Quantitative Nuclease Protection Assay (qNPA) technology.Data from the assay component CLD_ABCB11_24hr was analyzed at the endpoint, CLD_ABCB11_24hr, in the positive analysis fitting direction relative to DMSO as the negative control and baseline of activity. Using a type of inducible reporter, gain-of-signal activity can be used to understand changes in the reporter gene as they relate to the gene ABCB11. Furthermore, this assay endpoint can be referred to as a primary readout. To generalize the intended target to other relatable targets, this assay endpoint is annotated to the transporter intended target family, where subfamily is ABC transporter.
# Human hepatocyte cultures were treated daily for two consecutive days with fresh dosing solutions containing appropriate concentrations of the 320 ToxCast chemicals (chemical identities were blinded to CellzDirect and other ToxCast collaborators), vehicle control (0.2% DMSO), and positive control inducers as summarized in Table 1. Due to the large number of treatment groups and chemicals examined, the ToxCast chemicals were divided into two groups (spanning two independent cultures of hepatocytes from separate donor preparations (Hu778: ToxCast plates 1 and 2; Hu776: ToxCast plates 3 and 4). Each preparation of human hepatocyte cultures was treated with respective vehicle control, medium only control, set of six positive controls/reference chemicals for the five hepatic receptor pathways, and a subset of eight of the ToxCast chemicals (indoxacarb, pyrithiobac-sodium, norflurazon, cyhalofop-butyl, methomyl, thiram, acetochlor, and propiconazole). These replicate data, coupled with internal replicates designed within the blinded ToxCast chemical library, provided additional data to evaluate interindividual differences between hepatocyte preparations and their potential impact on chemical profiles.Cell morphology and integrity were evaluated using phase-contrast microscopy as an indicator of hepatocyte cell health (Tyson & Green, 1987). Cultures for each treatment group (i.e., media, vehicle [0.2% DMSO], positive control inducers [multiple concentrations], and the ToxCast chemicals [multiple concentrations]) were observed and cell morphology was assessed relative to vehicle control cultures at each harvest time point (0, 6, 24, or 48 h). […] Images were evaluated at the conclusion of the study to assess changes in cell integrity and account for the effects of chemical exposure on uncharacteristic changes in concentration-dependent gene expression profiles. The results from these determinations of apparent cytotoxicity were annotated (yes/no) alongside the corresponding qNPA data for reference.At the conclusion of each treatment period, hepatocyte cultures (96-well) were washed with 1 volume of HBSS, lysed by addition of 25 ul ArrayPlate lysis buffer (HTG, Tucson, AZ), and 70 ul/well of Denaturation Oil, denatured by incubation at 95C for 10 min, and frozen at approximately -70C until analysis by nuclease protection assay (qNPA) (Roberts et al., 2007). For qNPA analysis, cell lysates were thawed at 50C for approximately 30 min, qNPA probes were added, and samples were incubated at 95C for 10 min to begin the detection process by denaturing the target RNA, dissociating the duplexes and secondary structure hybridization. At the conclusion of the hybridization period, S1 nuclease reagent was added to each sample to digest all nonprotected nucleotides at 50C for 60-90 min. […]
SMILES,outcome,AC50
CN(C)C(=S)SSC(=S)N(C)C,inactive,–
Oc1ccccc1-c1ccccc1,inactive,–
CCc1nn(C)c(C(=O)NCc2ccc(C(C)(C)C)cc2)c1Cl,–,34.8 µM (active)
COc1nc(C)nc(NC(=O)NS(=O)(=O)c2ccccc2Cl)n1,inactive,–
CCCCC(CC)COC(=O)c1ccccc1C(=O)OCC(CC)CCCC (stereo unspecified),inactive,–
COC(=O)N(OC)c1ccccc1COc1ccn(-c2ccc(Cl)cc2)n1,–,6.18 µM (active)
CCCCOC(=O)c1ccccc1C(=O)OCCCC,inactive,–
COC(=O)c1ccccc1C(=O)OC,inactive,–
C#CCOS(=O)OC1CCCCC1Oc1ccc(C(C)(C)C)cc1 (stereo unspecified),inactive,–
O=C(O)c1nc(Cl)ccc1Cl,inactive,–
COc1nc(C)nc(NC(=O)NS(=O)(=O)c2ccccc2CCC(F)(F)F)n1,inactive,–
COP(=S)(OC)Oc1nc(Cl)c(Cl)cc1Cl,inactive,–
COC(=O)C(C)Oc1ccc(Oc2ccc(Cl)cc2Cl)cc1 (stereo unspecified),inactive,–
C=CC1(C)OC(=O)N(c2cc(Cl)cc(Cl)c2)C1=O (stereo unspecified),inactive,–
CCCN(CCC)c1c([N+](=O)[O-])cc(S(N)(=O)=O)cc1[N+](=O)[O-],inactive,–
CC(C)(C)c1ccc(CSc2cnn(C(C)(C)C)c(=O)c2Cl)cc1,inactive,–
